# In the antibiotic and cytotoxicity screens of Wong et al. (2023):
# The whole screen tested about 39,000 compounds, of which about 3,300 (8.5%) were called active. The entries come from a sample that favours actives as a whole.
# System: HepG2
# Experiment: cytotoxicity call (relative viability < 0.9)
# Details: 10 µM
row,Structure (SMILES),cytotoxicity call
1,N#Cc1cnc2c(C(N)=O)cnn2c1N,inactive
2,COCC#Cc1cnc2c(c1)C(=O)N([C@H](C)CO)C[C@@H](C)[C@@H](CN(C)S(=O)(=O)c1cn(C)cn1)O2,inactive
3,C[C@H]1CCCCO[C@@H](CN(C)C(=O)c2ccccc2)[C@@H](C)CN([C@@H](C)CO)C(=O)c2cc(NC(=O)Nc3ccc(C(F)(F)F)cc3)ccc2O1,inactive
4,CC(=N)NCCCC[C@@H](N)C(=O)O,inactive
5,C[C@H]1CN([C@@H](C)CO)C(=O)c2cccc(NC(=O)Nc3ccc(F)cc3)c2O[C@@H]1CN(C)S(=O)(=O)c1cn(C)cn1,active
6,O=c1c(O)c(-c2ccc(O)c(O)c2)oc2cc(O)cc(O)c12,inactive
7,C[C@@H]1CN([C@@H](C)CO)C(=O)c2cc(NS(C)(=O)=O)ccc2O[C@@H]1CN(C)Cc1ccc(C(=O)O)cc1,inactive
8,COc1ccc(CN(C)C[C@H]2OCCCC[C@H](C)Oc3ccc(NS(=O)(=O)c4ccc(Cl)cc4)cc3C(=O)N([C@@H](C)CO)C[C@@H]2C)cc1,inactive
9,NCC[C@H]1CC[C@H](NC(=O)C2CCC2)[C@@H](CO)O1,inactive
10,C[C@H]1CN([C@@H](C)CO)C(=O)c2cccc(NC(=O)Nc3ccc(F)cc3)c2O[C@@H]1CN(C)Cc1ccc(C(=O)Nc2ccccc2N)cc1,inactive
11,C[C@H](CO)N1C[C@H](C)[C@@H](CN(C)CC2CCCCC2)OCCCC[C@H](C)Oc2ccc(NS(=O)(=O)c3ccc(Cl)cc3)cc2C1=O,inactive
12,C[C@@H]1CN([C@H](C)CO)C(=O)c2cc(NC(=O)CCCN(C)C)ccc2O[C@@H](C)CCCCO[C@H]1CN(C)Cc1ccc(C(F)(F)F)cc1,inactive
13,CN1CCN(C(=O)C[C@H]2C=C[C@H](NS(=O)(=O)c3cccc(F)c3)[C@@H](CO)O2)CC1,inactive
14,CN(C)CC(=O)N1CC2(C1)[C@H](c1ccccc1)[C@H](CO)N2S(C)(=O)=O,inactive
15,C[C@H](CO)N1C[C@H](C)[C@H](CN(C)S(=O)(=O)c2ccc(Cl)cc2)OCCCC[C@H](C)Oc2ccc(NC(=O)CCC(F)(F)F)cc2C1=O,inactive
16,C[C@@H]1CN([C@@H](C)CO)S(=O)(=O)c2ccc(C#Cc3ccncc3)cc2O[C@H]1CN(C)C(=O)c1ccncc1,inactive
17,C[C@@H]1CN([C@H](C)CO)C(=O)Cc2cc(NC(=O)Nc3ccc4c(c3)OCO4)ccc2O[C@H]1CN(C)Cc1ccc(Oc2ccccc2)cc1,inactive
18,CC(C)NC(=O)N(C)C[C@H]1Oc2ccc(NC(=O)CCN3CCOCC3)cc2C(=O)N([C@H](C)CO)C[C@H]1C,inactive
19,COc1ccc(S(=O)(=O)N(C)C[C@H]2Oc3c(NC(=O)c4ccncc4)cccc3C(=O)N([C@H](C)CO)C[C@H]2C)cc1,inactive
20,Cc1cc(C(=O)Nc2cccc3c2O[C@@H](CN(C)Cc2ccc4c(c2)OCO4)[C@@H](C)CN([C@@H](C)CO)C3=O)n(C)n1,inactive
21,C[C@H]1CCCCO[C@H](CN(C)C)[C@@H](C)CN([C@@H](C)CO)C(=O)c2cc(NC(=O)Nc3cccc4ccccc34)ccc2O1,inactive
22,COc1cc2c(cc1OC)C(=O)C(CC1CCN(Cc3ccccc3)CC1)C2.Cl (stereo not given),inactive

row,Structure (SMILES),cytotoxicity call
1,COCCOC(=O)N1C(=O)[C@@]2(c3cc(C#CCC(C(=O)OC)C(=O)OC)ccc31)[C@H](C(=O)NC[C@H](O)c1ccccc1)[C@H]1C(=O)O[C@H](c3ccccc3)[C@H](c3ccccc3)N1[C@@H]2c1ccc(OCCO)cc1,inactive
2,C[C@H](CO)N1C[C@H](C)[C@H](CN(C)C(=O)NC2CCCCC2)OCc2ccccc2-c2c(n(C)c3ccccc23)C1=O,active
3,C[C@@H]1CN([C@H](C)CO)C(=O)c2cc(NC(=O)CCC(F)(F)F)ccc2O[C@@H](C)CCCCO[C@@H]1CN(C)S(=O)(=O)c1ccc(F)cc1,inactive
4,COc1ccc(S(=O)(=O)N2C[C@@H](O)COC[C@H]3O[C@@H](CC(=O)NCCCN4CCOCC4)CC[C@@H]32)cc1,inactive
5,C[C@H]1CN([C@@H](C)CO)C(=O)c2cc(NS(=O)(=O)c3ccccc3)ccc2O[C@@H]1CN(C)Cc1ccc(-c2ccccc2)cc1,inactive
6,COc1ccc(CN(C)C[C@@H]2OCCCC[C@@H](C)Oc3ccc(NS(=O)(=O)c4ccc(C)cc4)cc3C(=O)N([C@H](C)CO)C[C@@H]2C)cc1,inactive
7,Cc1ccc(S(=O)(=O)Nc2ccc3c(c2)C(=O)N([C@@H](C)CO)C[C@@H](C)[C@@H](CN(C)Cc2ccc(C(F)(F)F)cc2)O3)cc1,inactive
8,C[C@@H]1CN([C@@H](C)CO)S(=O)(=O)c2ccc(C#Cc3ccncc3)cc2O[C@H]1CN(C)S(=O)(=O)c1ccc(F)cc1,active
9,C[C@@H]1CCCCO[C@H](CN(C)C(=O)Nc2ccc3c(c2)OCO3)[C@H](C)CN([C@H](C)CO)C(=O)c2cc(NC(=O)Nc3ccccc3)ccc2O1,inactive
10,C[C@H]1CN([C@@H](C)CO)C(=O)c2cc(NS(=O)(=O)c3ccccc3)ccc2O[C@@H]1CN(C)Cc1ccc(Oc2ccccc2)cc1,inactive
11,CO[C@@H](CN(C)S(=O)(=O)c1ccc(Cl)cc1)[C@H](C)CN([C@@H](C)CO)S(=O)(=O)c1cccc(Cl)c1,inactive
12,C[C@H](C(=O)N(C)C[C@@H]1OCc2ccccc2-c2c(n(C)c3ccccc23)C(=O)N([C@@H](C)CO)C[C@@H]1C)c1ccccc1,inactive
13,CC(C)C[C@H](NC(=O)[C@@H](COC(C)(C)C)NC(=O)[C@H](Cc1ccc(O)cc1)NC(=O)[C@H](CO)NC(=O)[C@H](Cc1c[nH]c2ccccc12)NC(=O)[C@H](Cc1cnc[nH]1)NC(=O)[C@@H]1CCC(=O)N1)C(=O)N[C@@H](CCCNC(=N)N)C(=O)N1CCC[C@H]1C(=O)NNC(N)=O,inactive
14,Cc1ccc(S(=O)(=O)Nc2ccc3c(c2)C(=O)N([C@@H](C)CO)C[C@H](C)[C@@H](CN(C)C(=O)Nc2ccc(F)cc2)OCCCC[C@H](C)O3)cc1,inactive
15,C[C@@H]1CN([C@H](C)CO)C(=O)c2cc(NC(=O)Cc3cn(C)c4ccccc34)ccc2O[C@H]1CN(C)C(=O)Nc1cccc2ccccc12,inactive
16,C[C@H](CO)N1C[C@H](C)[C@@H](CN(C)Cc2cccc3c2OCCCO3)OCc2cn(nn2)CCCC1=O,inactive
17,C[C@@H]1CN([C@@H](C)CO)C(=O)c2cc(NS(=O)(=O)c3ccccc3)ccc2O[C@@H](C)CCCCO[C@H]1CN(C)C(=O)Nc1cccc2ccccc12,active
18,C[C@@H]1CCCCO[C@@H](CN(C)S(=O)(=O)c2ccc(Cl)cc2)[C@@H](C)CN([C@@H](C)CO)C(=O)c2cc(NC(=O)c3ccncc3)ccc2O1,inactive
19,C[C@@H]1CCCCO[C@@H](CN(C)C(=O)Nc2cccc3ccccc23)[C@H](C)CN([C@H](C)CO)C(=O)c2cc(NC(=O)Cc3ccccc3)ccc2O1,inactive
20,COC12C(COC(N)=O)C3=C(C(=O)C(C)=C(N)C3=O)N1CC1NC12 (stereo not given),active
21,CCOC(=O)c1c(C)cc(OC)cc1O,active
22,CC(C)(C)c1nc[nH]c1/C=c1\[nH]c(=O)/c(=C/c2ccccc2)[nH]c1=O,inactive

row,Structure (SMILES),cytotoxicity call
1,C[C@H]1CN([C@@H](C)CO)C(=O)c2c(c3ccccc3n2C)-c2ccccc2CO[C@@H]1CN(C)C(=O)c1ccc(F)cc1,inactive
2,Cc1cccc(S(=O)(=O)N2C[C@H](O)COC[C@H]3O[C@@H](CC(=O)NCc4ccncn4)CC[C@@H]32)c1,inactive
3,C[C@H]1CCCCO[C@@H](CN(C)Cc2ccccc2)[C@@H](C)CN([C@@H](C)CO)C(=O)c2cc(NC(=O)Nc3ccc(F)cc3)ccc2O1,active
4,O=S(=O)(NCC[C@@H]1CC[C@@H](NS(=O)(=O)c2ccccc2Cl)[C@H](CO)O1)c1ccc(F)cc1,inactive
5,CCNC(=O)C[C@H]1C=C[C@@H](NC(=O)C2CCOCC2)[C@@H](CO)O1,inactive
6,CN(C)CCNC(=O)[C@H]1CN(Cc2cnn(C)c2)Cc2ccnn2C1,inactive
7,COc1ccc(S(=O)(=O)Nc2ccc3c(c2)CC(=O)N([C@H](C)CO)C[C@H](C)[C@H](CN(C)Cc2ccc(Cl)c(Cl)c2)O3)cc1,active
8,O=C1N[C@@H]2[C@@H](O)[C@@H](O)[C@H](O)[C@@H](CO)N2C1=O,inactive
9,CCN(CCCCOC(=O)c1ccc(OC)c(OC)c1)C(C)Cc1ccc(OC)cc1.Cl (stereo not given),active
10,CC=C(C)C(=O)O[C@H]1[C@H](OC(C)=O)[C@]2(CO)[C@H](O)C[C@]3(C)C(=CC[C@@H]4[C@@]5(C)CC[C@H](O[C@@H]6O[C@H](C(=O)O)[C@@H](O[C@@H]7O[C@H](CO)[C@@H](O)[C@H](O)[C@H]7O)[C@H](O)[C@H]6O[C@@H]6O[C@H](CO)[C@@H](O)[C@H](O)[C@H]6O)[C@](C)(CO)[C@@H]5CC[C@]43C)[C@@H]2CC1(C)C,active
11,OC[C@H]1CC[C@@H]2O[C@H](CCc3ccc(C#Cc4ccccc4)cc3)[C@H](n3cc(-c4ccccc4)nn3)C[C@@H]2O1,inactive
12,Cc1noc(C)c1S(=O)(=O)Nc1cccc2c1O[C@H](CN(C)C(=O)Nc1ccc3c(c1)OCO3)[C@H](C)CN([C@H](C)CO)C2=O,inactive
13,COc1ccc(S(=O)(=O)Nc2ccc3c(c2)C(=O)N([C@H](C)CO)C[C@@H](C)[C@H](CN(C)S(=O)(=O)c2ccc(Cl)cc2)OCCCC[C@H](C)O3)cc1,inactive
14,C[C@@H]1CN([C@H](C)CO)C(=O)c2cc(NC(=O)Nc3ccccc3)ccc2O[C@@H]1CN(C)C(=O)Nc1ccc(C(F)(F)F)cc1,inactive
15,COc1ccc(S(=O)(=O)Nc2ccc3c(c2)C(=O)N([C@H](C)CO)C[C@@H](C)[C@@H](CN(C)C(=O)CCC(F)(F)F)OCCCC[C@@H](C)O3)cc1,inactive
16,C[C@@H]1CN([C@H](C)CO)C(=O)c2cccc(NC(=O)Nc3ccc4c(c3)OCO4)c2O[C@H]1CN(C)S(C)(=O)=O,inactive
17,C[C@H](CO)N1C[C@H](C)[C@@H](CN(C)Cc2ccc(C(=O)O)cc2)Oc2ccc(NS(=O)(=O)c3cn(C)cn3)cc2CC1=O,inactive
18,COc1cccc(OC)c1O,inactive
19,Cc1ccc(S(=O)(=O)Nc2ccc3c(c2)C(=O)N([C@@H](C)CO)C[C@@H](C)[C@H](CN(C)C(=O)NC2CCCCC2)OCCCC[C@@H](C)O3)cc1,active
20,CN1C(=O)c2cc(NC(=O)c3ccc(C(F)(F)F)cc3)ccc2OC[C@@H]2O[C@H](CC(=O)NC3Cc4ccccc4C3)CC[C@H]21,inactive
21,COCCNC(=O)C[C@H]1C[C@@H]2c3cc(NS(C)(=O)=O)ccc3O[C@@H]2[C@H](CO)O1,inactive
